Growth data for 28 compounds are collected here from PubChem BioAssay (NCI).

This is part of a sample that, as a whole, favours compounds with a hit. Of some 83,000 tested, about 20% had one in any assay.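 Method: cells in 96-well plates; compound added at one concentration; 48 h incubation; percent growth measured; values under 10 scored active.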 The source made the active and inactive calls.

For this experiment, the system named is MDA-MB-435 melanoma. Kind of experiment: NCI-60 one-dose screen, 48 h (100 = growth as untreated, 0 = no growth, -100 = all killed). Conditions: 10 µM unless noted.
With `O=C1/C(=C/c2ccc(-c3ccc(Br)cc3)o2)SC(=S)N1CCc1ccc(O)cc1`, the growth was 48.8% (inactive).

`O=C1CC(N2C(=O)/C(=C/C(Cl)=C\c3ccc([N+](=O)[O-])cc3)SC2=S)C(=O)N1c1ccc(Cl)cc1` (stereo not drawn): the growth was 3.02% (active).

As to `CCN(CC)c1nc(SCc2ccccc2Cl)ncc1C`, the growth is 108% (inactive).

On to `N#Cc1c(-c2ccccc2)cc(-c2ccccc2)n(CCCCCC(=O)Nc2ccccc2N)c1=O`, for which the growth is 92.1% (inactive).

As for `CCS/C(Nc1ccccc1)=C(\C#N)C(=O)N/N=C/c1ccc(Cl)cc1Cl`, the growth is -34.5% (active).

As to `N#CC1=C(N)Oc2c(sc3c(Br)cccc23)C1c1ccc(F)cc1` (stereo not drawn), the growth is -10.3% (active).

In the case of `O=C(Cn1c2c(c3ccccc31)CCCC2)Nc1ccc(-c2nc3ccccc3s2)cc1`, the growth was 104% (inactive).

For `COc1cc(-c2csc(NC(=O)c3cc(-n4cnc(C)c4)cc(C(F)(F)F)c3)n2)cc(OC)c1OC`, the growth was 74.8% (inactive).

For `CCN(CC)CCCN1C(=O)c2c(c(C)c3c(oc4cc(O)ccc43)c2C)C1=O`, the growth was -61.1% (active).

As to `COc1cc2oc(-c3cccc(NC(=O)c4cccc(Br)c4)c3)cc(=O)c2c(OC)c1OC`, the growth is 57.4% (inactive).

With `O=C(Cn1c(=O)sc2nc3ccccc3nc21)Nc1ncc(Cc2cccc(Cl)c2Cl)s1`, the growth is 101% (inactive).

On to `COc1ccc(OC)c(C(=O)/C=C/c2cc3c(c(OC)c2OC)OCO3)c1`, for which the growth was 63.2% (inactive).

On to `COC(=O)CCC(=O)C(=O)OC`, for which the growth was 29.2% [10 mM] (inactive).

With `O=C1c2c(c3c4ccccc4[nH]c3c3ccc4ccccc4c23)C(=O)N1CCN1CCCCC1`, the growth is 67.2% (inactive).

For `CCO/C=N/C1=C(C#N)C(c2ccc(OC)cc2)c2sc3c(F)cccc3c2O1` (stereo not drawn), the growth is -42.8% (active).

Take `COCCn1c(-c2csc(-c3cn(C)c4ccc(OC)cc34)n2)cc2cccnc21`: the growth is 74.5% (inactive).

Regarding `CN1C(=O)/C(=C/c2cn(-c3ccccc3)nc2-c2ccccc2)SC1=S`, the growth was 99.5% (inactive).

On to `CC(C)NC1CCC(Nc2ccnc3cc(Cl)ccc23)CC1` (stereo not drawn), for which the growth was 96% (inactive).

For `O=S(=O)(Nc1cc(Br)c(O)c2ccccc12)c1ccc(F)cc1`, the growth was -90.4% (active).

On to `CCN(CC)CCOc1ccc(-c2c(-c3ccccc3)c(=O)oc3ccccc23)cc1`, for which the growth was 100% (inactive).

On to `O=C(/C=C/c1cn(-c2ccccc2)nc1-c1ccc([N+](=O)[O-])cc1)c1ccc(Cl)cc1`, for which the growth is 59.5% (inactive).

For the compound `Cc1cc2c(O)c(-c3cccc(Cl)c3)c3sc(=O)oc3c2cc1C`, the growth was 28.9% (inactive).

As for `Cc1cccc(Cl)c1NC(=O)c1ccc2nc(NC(=O)NCCN(C)C)sc2c1`, the growth was 47% (inactive).

On to `O=C(c1ccccc1)C1C(=O)N2C(=S)N(c3ccccc3)C(=O)C2C1c1ccc(Cl)cc1` (stereo not drawn), for which the growth is 105% (inactive).

On to `N#Cc1nc(-c2ccccc2)oc1S(=O)(=O)N1CCOCC1`, for which the growth was 89.4% (inactive).

`COC(C(=O)[C@@H](O)[C@@H](C)O)[C@@H]1Cc2cc3cc(O[C@H]4C[C@@H](O[C@H]5C[C@@H](O)[C@H](O)C(C)O5)[C@H](O)C(C)O4)c(C)c(O)c3c(O)c2C(=O)[C@H]1O[C@H]1C[C@@H](O[C@H]2C[C@@H](O[C@H]3C[C@@H](O)[C@H](OC)C(C)O3)[C@@H](O)C(C)O2)[C@H](O)C(C)O1` (stereo partly drawn): the growth was -54.2% (active).

With `CC1=C(C(=O)OC(C)C)C(c2ccc3c(c2)OCO3)NC(=S)N1` (stereo not drawn), the growth is 106% (inactive).

With `O=C(/C=C/c1ccccc1)c1cccc(OCCCOc2cccc(C(=O)/C=C/c3ccccc3)c2)c1`, the growth is 101% (inactive).
